Drawing on PubChem BioAssay, this text covers inhibition for 17 compounds.

The source made the active and inactive calls. How the calls were made is not given here.

For the assay, the target named is Lethal factor (Bacillus anthracis) (UniProt P15917). The assay can be described thus: Bacillus anthracis lethal factor inhibition, microsphere flow cytometry protease assay, validation at 10 µM (AID 588461). The settings on record: multiplex microsphere protease cleavage assay, stronger effect = higher value.
Lethal factor (Bacillus anthracis), sequence (P15917 whole entry, looked up): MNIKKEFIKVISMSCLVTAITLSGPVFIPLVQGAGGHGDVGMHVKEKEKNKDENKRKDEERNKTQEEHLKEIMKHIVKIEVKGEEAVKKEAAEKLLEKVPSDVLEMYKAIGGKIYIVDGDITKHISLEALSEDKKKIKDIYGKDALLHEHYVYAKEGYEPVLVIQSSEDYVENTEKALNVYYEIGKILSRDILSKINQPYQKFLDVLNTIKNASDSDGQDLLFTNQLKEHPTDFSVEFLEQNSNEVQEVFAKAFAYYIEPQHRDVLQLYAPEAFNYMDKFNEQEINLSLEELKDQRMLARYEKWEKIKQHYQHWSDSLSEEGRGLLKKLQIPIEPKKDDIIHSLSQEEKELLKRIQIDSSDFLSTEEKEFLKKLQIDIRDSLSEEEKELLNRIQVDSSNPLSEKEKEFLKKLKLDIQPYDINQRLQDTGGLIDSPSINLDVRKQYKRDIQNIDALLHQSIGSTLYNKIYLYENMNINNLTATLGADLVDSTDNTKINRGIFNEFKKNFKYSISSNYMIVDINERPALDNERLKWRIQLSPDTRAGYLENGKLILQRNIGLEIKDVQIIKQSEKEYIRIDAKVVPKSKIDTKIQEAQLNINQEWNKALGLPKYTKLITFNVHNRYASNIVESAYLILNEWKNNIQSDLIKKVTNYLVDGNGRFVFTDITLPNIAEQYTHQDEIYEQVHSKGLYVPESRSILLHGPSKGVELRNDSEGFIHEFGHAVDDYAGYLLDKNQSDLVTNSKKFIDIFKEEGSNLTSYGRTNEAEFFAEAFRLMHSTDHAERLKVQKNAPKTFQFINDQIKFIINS
`O=C(/C=C/c1ccco1)Nc1ccccc1C(=O)O`: the inhibition was 1.7% (inactive).
Next, `CN1CCc2cccc3c2[C@H]1Cc1ccc(O)c(O)c1-3`: -33.9% (inactive); `CN(C)CCCN1c2ccccc2CCc2ccc(Cl)cc21`: -1.4% (inactive); `CC(C)NC(=O)C1(c2ccccc2)CCOCC1`: -2.6% (inactive).
Next, `O=C1C(O)CC2c3ccccc3CC3(CCCC3)N12` (configuration not stated): -6% (inactive); `CC(C)CC(NC(=O)c1cccc(Cl)c1)C(=O)O` (configuration not stated): 0.4% (inactive).
In the case of `NC(=O)c1ncn([C@@H]2O[C@H](CO)[C@@H](O)[C@H]2O)c1O`, the inhibition was -13.3% (inactive).
The value for `CC(C)(C)c1ccc(C(O)CCCN2CCC(C(O)(c3ccccc3)c3ccccc3)CC2)cc1` (configuration not stated) was -3.6% (inactive); that for `O=C(O)CCNC(=O)c1ccccc1` was -7.3% (inactive); that for `COC1=CC(=O)CC(C)C12Oc1c(Cl)c(OC)cc(OC)c1C2=O` (configuration not stated) was -1.8% (inactive).
The value for `COc1cccc2c1OCC1COc3c(c(=O)n(C)c(=O)n3C)C21` (configuration not stated) was 0.2% (inactive); that for `Cc1ccc2c(c1)C1(C(=O)N2)N2CCCC2C(C(=O)c2ccc3ccccc3c2)C12C(=O)Nc1ccccc12` (configuration not stated) was -10% (inactive); that for `Nc1ccc(S(=O)(=O)c2ccc(N)cc2)cc1` was 4.9% (inactive).
The value for `CCc1cccc2c1NC1(CCCC1)CC2C` (configuration not stated) was 167% (active); that for `O=C(Nc1c(C(=O)O)[nH]c2ccccc12)NC1CCCCC1` was -2.2% (inactive); that for `COc1ccc(CCN2CCC(Nc3nc4ccccc4n3Cc3ccc(F)cc3)CC2)cc1` was 1.2% (inactive).
As for `CC(C)NCC(O)COc1ccc(CC(N)=O)cc1` (configuration not stated), the inhibition is -2.4% (inactive).
